Test results: PubChem BioAssay (EPA / NIEHS)
Several values for one entry are separate records, joined by “and”; a condition that tells them apart may be missing. Identical values can stand only once. Records with an inconclusive call do not appear. Where a structure was tested more than once in an assay, its records may differ in their call. Activity calls are given as the source filed them. Rule for the calls, unless noted: active = hit-call score of the fitted dose curve at least 0.9, where 1 is the maximum; inactive = score below 0.9.

Assays:
[1] = CCTE_Mundy_HCI_Cortical_Synap_Neur_Matur_NeuriteSpotCountPerNeuron: CCTE's Synaptogenesis and Neurite Maturation Assay in rat cortical cells for Neurite Spot Count per Neuron Count, Mundy Lab (AID 2284215)
How it was run: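 High-content imaging counts synaptophysin puncta along MAP2-labelled neurites per neuron after chemical exposure of rat cortical cells from DIV 7 to termination at DIV 12 (AraC added DIV 5). Loss of signal relative to DMSO.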

[2] = CCTE_Mundy_HCI_Cortical_Synap_Neur_Matur_SynapseCount: CCTE's Synaptogenesis and Neurite Maturation Assay in rat cortical cells for Synapse Count, Mundy Lab (AID 2284218)
How it was run: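 Rat primary cortical cells in 96-well plates received AraC at DIV 5 and were dosed with chemicals at DIV 7 with media change, through DIV 12 (288.33 h). Synapses per neuron counted by high-content imaging of MAP2/synaptophysin/Hoechst staining, versus DMSO baseline.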

[3] = CCTE_Mundy_HCI_Cortical_Synap_Neur_Matur_NeuriteCount: CCTE's Synaptogenesis and Neurite Maturation Assay in rat cortical cells for Neurite Count, Mundy Lab (AID 2284222)
How it was run: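 In this multiplexed morphology readout, rat primary cortical neurons are fixed at DIV 12 following dosing at DIV 7 and stained for MAP2, synaptophysin and nuclei. High-content image analysis yields neurite count.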

[4] = CCTE_Mundy_HCI_Cortical_Synap_Neur_Matur_CellBodySpotCount: CCTE's Synaptogenesis and Neurite Maturation Assay in rat cortical cells for Cell Body Spot Count, Mundy Lab (AID 2284223)
How it was run: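 High-content imaging counts synaptophysin puncta on neuronal cell bodies per neuron after MAP2/synaptophysin immunostaining. Rat primary cortical cells, glia arrested with AraC at DIV 5, were exposed DIV 7–12; signal decrease measured against DMSO.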

[5] = CCTE_Mundy_HCI_hNP1_Pro_ResponderAvgInten: CCTE's Proliferation Assay in human neuroprogenitor cells, Mundy Lab (AID 2284224; active = hit-call score of the fitted dose curve at least 0.9, where 1 is the maximum;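 note: human neural progenitor cells hNP1 derived from WA09 embryonic stem cells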)
How it was run: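 Proliferation was scored as BrdU labelling intensity in human neural progenitors derived from WA09 embryonic cells, measured 26.25 hours after chemical dosing. Activity was fitted relative to DMSO.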

[6] = BSK_BT_PBMCCytotoxicity: PBMC Cytotoxicity Assessment in the BioMAP Diversity Plus: BT Assay (AID 2284225); details: primary human B cells with PBMC;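 note: PBMC viability measured by Alamar Blue dye reduction fluorescence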
How it was run: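 75,000 cells/well; cpd 1 h → SEB + TSST-1 (20 ng/mL final each) → 90 h → Alamar Blue 6 h → fluor. 546/580 nm. DMSO = neg. control/baseline.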

[7] = read-out: Secreted IgG (sIgG), gene 3500; test: BSK_BT_sIgG: BioMAP Diversity Plus: BT Assay for Secreted IgG (sIgG) Biomarker Activity (AID 2284226); details: primary human B cells with PBMC
How it was run: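 B cells co-cultured with PBMC were dosed with chemical and secreted IgG quantified by ELISA at 24 h. Activity was fitted in the positive direction relative to DMSO as negative control and baseline.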

[8] = TAMU_PeakParms_SingleDonor1434_Chronotropy: Texas A&M University (TAMU) 1.5-hr Human Induced Pluripotent Stem Cell (iPSC)-derived Cardiomyocytes Calcium (Ca+2) Flux Assay for Cardiotoxicity: Chronotropy (changes in peak frequency) (AID 2284217); details: actives raise or lower the signal
How it was run: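 Using fluorescent Ca2+ flux, average beats per second are measured in human iPSC-derived cardiomyocytes treated 90 min (0.5% DMSO vehicle, 0.2–100 uM). Non-beating data points are removed; activity is modeled in both directions relative to DMSO controls.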

[9] = CCTE_Mundy_HCI_hN2_NOG_NeuriteLength: CCTE's Neurite Outgrowth Assay in human hN2 cells for Neurite Length, Mundy Lab (AID 2284220; active = hit-call score of the fitted dose curve at least 0.9, where 1 is the maximum)
How it was run: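 Plate hNP1-derived neurons, then add chemical 2 h later as a 1/10 dilution. Stain with anti-βIII-tubulin then Alexa Fluor-488 secondary, and image automatically to measure neurite length.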

[10] = CCTE_Mundy_HCI_hN2_NOG_NeuronCount: CCTE's Neurite Outgrowth Assay in human hN2 cells for Neuron Count, Mundy Lab (AID 2284221; active = hit-call score of the fitted dose curve at least 0.9, where 1 is the maximum)
How it was run: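 Read-out is the number of betaIII-tubulin-positive neurons imaged by automated high-content analysis, with DMSO as negative control.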

Measured: AC50

O=C(O)C(F)(F)C(F)(F)C(F)(F)C(F)(F)C(F)(F)C(F)(F)C(F)(F)F
active: [6] 30 µM
inactive: [1] | [2] | [3] | [4] | [5] | [6] | [7]

O=[N+]([O-])/N=C1\NCCN1Cc1ccc(Cl)nc1
inactive: [1] | [2] | [3] | [4] | [5]

CC1(C)C(C=C(Cl)Cl)C1C(=O)OC(C#N)c1ccc(F)c(Oc2ccccc2)c1 (centres undefined)
active: [1] 72 µM and 15 µM | [2] 77.9 µM | [3] 73.6 µM | [4] 87.1 µM
inactive: [2] | [3] | [4] | [5]

CCC(C)(C)C(=O)OC1=C(c2ccc(Cl)cc2Cl)C(=O)OC12CCCCC2
inactive: [1] | [2] | [3] | [4] | [5]

CNC(=O)CSP(=S)(OC)OC
inactive: [1] | [2] | [3] | [4] | [5]
active: [1] 50 µM | [2] 50 µM | [3] 50 µM

CCOCN(C(=O)CCl)c1c(C)cccc1CC
active: [8] 4.73 µM

COP(=S)(OC)Oc1ccc([N+](=O)[O-])cc1
inactive: [2] | [3] | [4]
active: [1] 15 µM

CC1(c2ccc(Oc3ccccc3)cc2)OC(=O)N(Nc2ccccc2)C1=O (centres undefined)
inactive: [5]
active: [1] 24.1 µM | [2] 40 µM | [3] 59 µM | [4] 79.9 µM

ClC1C(Cl)C(Cl)C(Cl)C(Cl)C1Cl (centres undefined)
active: [8] 11.5 µM | [7] 30.5 µM and 21.1 µM
inactive: [6]

O=C(O)COc1ccc(Cl)cc1Cl
inactive: [1] | [2] | [3] | [5]

COP(=O)(OC)OC=C(Cl)Cl
active: [1] 49 µM | [2] 9.71 µM | [10] 0.355 µM
inactive: [1] | [2] | [9] | [3] | [4] | [5]

CN1CSC(=S)N(C)C1
inactive: [8]

CC(C)N(C(=O)COc1nnc(C(F)(F)F)s1)c1ccc(F)cc1
inactive: [1] | [2] | [3] | [4] | [5]

O=S(=O)(O)C(F)(F)C(F)(F)C(F)(F)C(F)(F)C(F)(F)C(F)(F)C(F)(F)C(F)(F)F
inactive: [1] | [2] | [3] | [4] | [6] | [7]
active: [6] 24 µM and 33.9 µM

O=S1OCC2C(CO1)C1(Cl)C(Cl)=C(Cl)C2(Cl)C1(Cl)Cl (centres undefined)
inactive: [3]
active: [1] 15 µM | [8] 4.73 µM | [2] 19.6 µM | [4] 23.4 µM | [5] 23 µM

CC[C@H](C)[C@H]1O[C@]2(C=C[C@@H]1C)C[C@@H]1C[C@@H](C/C=C(\C)[C@@H](O[C@H]3C[C@H](OC)[C@@H](O[C@H]4C[C@H](OC)[C@@H](O)[C@H](C)O4)[C@H](C)O3)[C@@H](C)/C=C/C=C3\CO[C@@H]4[C@H](O)C(C)=C[C@@H](C(=O)O1)[C@]34O)O2 (tested in a mixture with another compound)
active: [1] 1.19 µM | [2] 1.41 µM | [3] 1.59 µM | [4] 1.75 µM | [5] 1.45 µM
